Records with an inconclusive call do not appear. Activity calls are given as the source filed them. Calls follow the shape of the dose curve; as a rule, active = well fitted inhibition curve with a large enough effect; inconclusive = small, poorly fitted or top-dose-only effect; inactive = flat fitted curve, though single readings scatter.
Columns and labels:
Assay in all cases: qHTS profiling for inhibitors of Plasmodium falciparum proliferation (AID 504749); also: nearly all actives have a fitted effect of over 60% in size
Conditions in all cases: P. falciparum in erythrocytes, SYBR Green DNA, 72 h; series mostly up to 28.7 µM
3D7 = system: 3D7
Outline: (§1)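 Readout was DNA-dye fluorescence from lysed cultures, ex 485/em 535 nm. Parasitized red cells had grown 72 h with compound; data scaled between 0.29 uM artemisinin and DMSO wells and corrected using vehicle-only plates.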

C2A = system: C2A
Outline: as §1

CP185 = system: CP185
Outline: as §1

CP201 = system: CP201
Outline: as §1

CP215 = system: CP215
Outline: as §1

CP238 = system: CP238
Outline: as §1

CP250 = system: CP250
Outline: as §1

CP256 = system: CP256
Outline: as §1

CP262 = system: CP262
Outline: as §1

CP266 = system: CP266
Outline: as §1

CP268 = system: CP268
Outline: as §1

CP269 = system: CP269
Outline: as §1

CP286 = system: CP286
Outline: as §1

CP305 = system: CP305
Outline: as §1

CP325 = system: CP325
Outline: as §1

CP329 = system: CP329
Outline: as §1

CP335 = system: CP335
Outline: as §1

DIV30 = system: DIV30
Outline: as §1

P93_24 = system: P93_24
Outline: as §1

PAD = system: PAD
Outline: as §1
Potency is read from the fitted curve at half-maximal effect.

`O=C(CC1NCCC[C@H]1O)Cn1cnc2cc(Br)c(Cl)cc2c1=O` (stereo not given in full) was tested, and the Potency (3D7) was 1 µM (active), the Potency (C2A) was 3.16 µM (active) and the Potency (CP185) was 2.82 µM (active). For the same compound, the Potency (CP201) was 3.38 µM (active), the Potency (CP215) was 3.79 µM (active) and the Potency (CP238) was 3.98 µM (active). For the same compound, the Potency (CP250) was 2.82 µM (active), the Potency (CP256) was 3.16 µM (active) and the Potency (CP262) was “inactive”. For the same compound, the Potency (CP266) was 3.79 µM (active), the Potency (CP268) was 3.38 µM (active) and the Potency (CP269) was 2.69 µM (active). The Potency (CP286) was 2 µM (active), the Potency (CP305) was 3.38 µM (active) and the Potency (CP325) was 3.38 µM (active). For the same compound, the Potency (CP329) was 3.38 µM (active), the Potency (CP335) was 0.601 µM (active) and the Potency (DIV30) was 3.38 µM (active). For the same compound, the Potency (P93_24) was 1.41 µM (active) and the Potency (PAD) was 2.24 µM (active).

For `CCCCC(=O)N(Cc1ccc(-c2ccccc2-c2nn[nH]n2)cc1)C(C(=O)O)C(C)C` (stereo not given), the Potency (3D7) was “inactive”, the Potency (C2A) was “inactive” and the Potency (CP185) was “inactive”. For the same compound, the Potency (CP201) was “inactive”, the Potency (CP215) was “inactive” and the Potency (CP238) was “inactive”. The Potency (CP250) was “inactive”, the Potency (CP256) was “inactive” and the Potency (CP262) was “inactive”. The Potency (CP266) was “inactive”, the Potency (CP268) was “inactive” and the Potency (CP269) was “inactive”. For the same compound, the Potency (CP286) was “inactive”, the Potency (CP305) was “inactive” and the Potency (CP325) was “inactive”. For the same compound, the Potency (CP329) was “inactive”, the Potency (CP335) was 6.01 µM (active) and the Potency (DIV30) was “inactive”. The Potency (PAD) was “inactive”.

`CN1CCN(CCC=C2c3ccccc3Sc3ccc(S(=O)(=O)N(C)C)cc32)CC1` was tested, and the Potency (P93_24) was 12.6 µM (active).

Source: PubChem BioAssay (NCATS)
